Source: PubChem BioAssay (EPA / NIEHS)
“And” between values parts separate entries of the source, which are not always exact repeats. Equal entries are not always repeated. More than one record can exist for a structure, and the calls need not agree. The source made the active and inactive calls. How the source made its calls: active means hit-call score of the fitted dose curve at least 0.9, where 1 is the maximum; inactive means score below 0.9.

Key:
[1] = read-out: Interferon-inducible T-cell alpha chemoattractant (ITAC), CXCL11 (gene 6373); assay: BSK_BE3C_ITAC: BioMAP Diversity Plus: BE3C Assay for Interferon-inducible T-cell alpha chemoattractant (ITAC) Biomarker Activity (AID 2284279); conditions: primary human bronchial epithelial cells
How it was run: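 Steps: dose human bronchial epithelial cells with chemical; incubate 24 h; measure I-TAC by ELISA; fit endpoint in positive direction against DMSO control. Cytotoxicity was checked in parallel cultures by SRB staining at harvest.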

[2] = read-out: Interleukin-8 (IL8), CXCL8 (gene 3576); assay: BSK_BE3C_IL8: BioMAP Diversity Plus: BE3C Assay for Interleukin-8 (IL8) Biomarker Activity (AID 2284280); conditions: primary human bronchial epithelial cells
How it was run: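 ELISA read-out of IL-8 in human lung bronchial epithelial primary cell cultures, 24 h post-dosing; endpoint analysed as signal increase relative to DMSO baseline.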

[3] = read-out: Epidermal growth factor receptor (EGFR), EGFR (gene 1956); assay: BSK_BE3C_EGFR: BioMAP Diversity Plus: BE3C Assay for Epidermal growth factor receptor (EGFR) Biomarker Activity (AID 2284281); conditions: primary human bronchial epithelial cells
How it was run: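 Primary human lung bronchial epithelial cells; compound, 24 h; EGFR measured by ELISA; positive-direction fit vs DMSO baseline.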

KRT18 (gene 3875) = assay: BSK_BE3C_Keratin818: BioMAP Diversity Plus: BE3C Assay for Keratin 818 Biomarker Activity (AID 2284282); conditions: primary human bronchial epithelial cells
How it was run: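 Chemicals are added to human lung bronchial epithelial primary cells (BE3C system) and incubated 24 h. Keratin 8/18 is then measured by ELISA, with parallel SRB total-protein staining gauging overt cytotoxicity.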

[4] = read-out: Matrix Metallopeptidase 9 (MMP9), MMP9 (gene 4318); assay: BSK_BE3C_MMP9: BioMAP Diversity Plus: BE3C Assay for Matrix Metallopeptidase 9 (MMP9) Biomarker Activity (AID 2284283); conditions: primary human bronchial epithelial cells
How it was run: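 BE3C, human bronchial epithelial primary cells; 24 h post-dose; MMP-9 by ELISA; positive fit vs DMSO; SRB (0.1%, TCA-fixed, 560 nm) parallel cytotox.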

[5] = read-out: Plasminogen activator inhibitor-1 (PAI1), SERPINE1 (gene 5054); assay: BSK_CASM3C_PAI1: BioMAP Diversity Plus: CASM3C Assay for Plasminogen activator inhibitor-1 (PAI1) Biomarker Activity (AID 2284284); conditions: primary human coronary artery smooth muscle cells;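 further: PAI-1 protein level measured by ELISA 24 h after dosing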
[6] = read-out: Monocyte Chemoattractant Protein-1 (MCP1), CCL2 (gene 6347); assay: BSK_hDFCGF_MCP1: BioMAP Diversity Plus: hDFCGF Assay for Monocyte Chemoattractant Protein-1 (MCP1) Biomarker Activity (AID 2284285); conditions: primary human foreskin fibroblasts
How it was run: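 Human foreskin fibroblasts (hDFCGF system) were exposed to compound and secreted MCP-1 was measured by ELISA after 24 hours. Activity was fitted relative to DMSO. Cytotoxicity was checked by SRB total-protein staining in parallel cultures.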

[7] = read-out: Vascular cell adhesion molecule 1 (VCAM1), VCAM1 (gene 7412); assay: BSK_IMphg_VCAM1: BioMAP Diversity Plus: IMphg Assay for Vascular cell adhesion molecule 1 (VCAM1) Biomarker Activity (AID 2284286); conditions: primary human endothelial cells with macrophages
Experimental: (§1) BSK_IMphg is a cell-based, multiplexed-readout assay that uses venular endothelial cells and macrophages, a human vascular primary cell, with measurements taken at 24 hours after chemical dosing in a microplate: 96-well plate.BSK_IMphg_VCAM1 is an assay component measured in the BSK_IMphg assay. It measures VCAM-1 antibody related to regulation of gene expression using ELISA technology.Data from the assay component BSK_IMphg_VCAM1 was analyzed at the endpoint, BSK_IMphg_VCAM1, in the positive analysis fitting direction relative to DMSO as the negative control and baseline of activity. Using a type of binding reporter, gain or loss-of-signal activity can be used to understand protein changes. To generalize the intended target to other relatable targets, this assay endpoint is annotated to the 'cell adhesion molecules' intended target family, where the subfamily is 'Immunoglobulin CAM'.
(§2) The levels of cell surface (or secreted, indicated by the prefix "s") biomarker endpoints were measured by ELISA. Overt cytotoxicity to cells in confluent adherent cultures (all systems other than the BT system) was assessed by measuring total protein levels using sulforhodamine B (SRB) staining in parallel cultures at the time of biomarker measurements, indicated as SRB endpoints. For proliferation assays for adherent cell types, individual cell types are cultured at sub-confluence and relative cell numbers quantified by SRB staining at time points optimized for each system (48 h: 3C and CASM3C systems; 72 h: BT and HDF3CGF systems; 96 h: SAg system). SRB was performed by staining cells with 0.1% SRB after fixation with 10% TCA and reading wells at 560 nm.Viability and proliferation of PBMC (T cells) was quantified by Alamar Blue reduction for the SAg and BT systems. […] Then, Alamar Blue (20 uL/well) (Invitrogen, Cat DAL1100) was added for 6 h, and the plates were read with a fluorescence microplate reader at 546/580 nm (excitation/emission). […] Plates were read after 6 h.

[8] = read-out: Intercellular Adhesion Molecule 1 (ICAM1), ICAM1 (gene 3383); assay: BSK_hDFCGF_ICAM1: BioMAP Diversity Plus: hDFCGF Assay for Intercellular Adhesion Molecule 1 (ICAM1) Biomarker Activity (AID 2284287); conditions: primary human foreskin fibroblasts
How it was run: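 Primary human foreskin fibroblasts (hDFCGF system) dosed with chemical; ICAM-1 quantified by ELISA at 24 h relative to DMSO. Parallel SRB total-protein staining to assess overt cytotoxicity.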

CD40, CD40 (gene 958) = assay: BSK_IMphg_CD40: BioMAP Diversity Plus: IMphg Assay for CD40 Biomarker Activity (AID 2284288); conditions: primary human endothelial cells with macrophages
Experimental: as §1, with “plate.BSK_IMphg_CD40” for “plate.BSK_IMphg_VCAM1”, “CD40” for “VCAM-1”, “BSK_IMphg_CD40” for “BSK_IMphg_VCAM1”, “BSK_IMphg_CD40,” for “BSK_IMphg_VCAM1,”, “'cytokine'” for “'cell adhesion molecules'”, “'inflammatory factor'.” for “'Immunoglobulin CAM'.”
as §2

## O=C(O)C(F)(F)C(F)(F)C(F)(F)C(F)(F)C(F)(F)C(F)(F)F
[1]
  outcome: inactive
[2]
  outcome: inactive
[3]
  outcome: inactive
KRT18 (gene 3875)
  outcome: inactive
[4]
  AC50: 30 µM (active)
  outcome: inactive
[5]
  outcome: inactive
[6]
  outcome: inactive
[7]
  outcome: inactive
[8]
  outcome: inactive
CD40, CD40 (gene 958)
  outcome: inactive

## CC(=O)OC(c1ccccc1)C(Cl)(Cl)Cl (configuration not stated)
[1]
  outcome: inactive
[2]
  outcome: inactive
[3]
  outcome: inactive
KRT18 (gene 3875)
  outcome: inactive
[4]
  outcome: inactive
[5]
  outcome: inactive
[6]
  outcome: inactive
[8]
  outcome: inactive

## O=C(O)CCC(F)(C(F)(F)F)C(F)(F)F
[1]
  outcome: inactive
[2]
  outcome: inactive
[3]
  outcome: inactive
KRT18 (gene 3875)
  outcome: inactive
[4]
  outcome: inactive
[5]
  outcome: inactive
[6]
  outcome: inactive
[7]
  outcome: inactive
[8]
  outcome: inactive
CD40, CD40 (gene 958)
  outcome: inactive

## COC(=O)Cc1ccccc1
[1]
  outcome: inactive
[2]
  outcome: inactive
[3]
  outcome: inactive
KRT18 (gene 3875)
  outcome: inactive
[4]
  outcome: inactive
[5]
  outcome: inactive
[6]
  outcome: inactive
[8]
  outcome: inactive

## O=C(O)C(F)(F)C(F)(F)C(F)(F)C(F)(F)C(F)(F)C(F)(F)C(F)(F)C(F)(F)C(F)(F)C(F)(F)F
[1]
  AC50: 2.65 µM (active) and 2.84 µM (active)
[2]
  AC50: 4.19 µM (active) and 3.81 µM (active)
[3]
  AC50: 4.31 µM (active) and 2.34 µM (active)
KRT18 (gene 3875)
  AC50: 4.21 µM (active) and 5.29 µM (active)
[4]
  AC50: 3.77 µM (active) and 3.33 µM (active)
[5]
  outcome: inactive
[6]
  AC50: 5.24 µM (active) and 5.63 µM (active)
[7]
  outcome: inactive
[8]
  AC50: 5.12 µM (active) and 5.47 µM (active)
CD40, CD40 (gene 958)
  outcome: inactive
